This is an account of results in PubChem BioAssay AID1041 (National Center for Advancing Translational Sciences (NCATS), 2008).

Molecules are shown by their SMILES. Activity calls are given as the source filed them.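 The calls were made as follows: active = compound lifting p16 RNA above DMSO-treated cells by a clear fold change, a shift of a few PCR cycles; inactive = the rest, including any drop in level.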

This assay can be described thus: p16 Derepression/Induction Secondary Assay for qHTS Assay for Epigenetic Modulators. The following applies: H358 cells, p16 mRNA RT-qPCR, 72 h; hits give high values. The text has this: NIH Molecular Libraries Screening Centers Network [MLSCN] NIH Chemical Genomics Center [NCGC] MLSCN Grant: 1 X01 MH079860-01 Assay Provider: Elisabeth D. Martinez, University of Texas SW Medical Center NCGC Assay Overview: This secondary assay characterizes selected actives identified in the qHTS of the Locus Derepression (LDR) assay (PubChem AID 597). The LDR assay detects the derepression of a GFP reporter that is stably integrated in a region of the genome of murine c127i mammary cells that is presumably silenced. Compounds that cause derepression of the locus to express GFP are identified by enumerating GFP positive cells using a laser-scanning microplate cytometer. Selected LDR actives were assayed for the induction of p16 gene expression, a gene silenced by dense methylation of its promoter. Treatment of cells with DNA methyltransferase inhibitors like 5-azadeoxycytidine induce p16 gene expression. Compounds active in this assay may affect components involved in DNA methylation or gene transcription.
NCGC Assay Protocol Summary Exponentially growing H358 non-small cell lung cancer cells were treated daily with fresh media containing the indicated concentrations of compounds for 72 hr. Cellular RNA was extracted, quantified, DNAse treated and reverse transcribed. The resulting cDNA was amplified in TaqMan real time quantitative PCR assays (Applied Biosystems) containing validated primers specific for p16 (Hs00233365_m1). Reactions were performed on an ABI Prism 7900HT, with an initial 2 min preincubation at 50 C, followed by 10 min at 95 C and then 40 cycles of 95 C for 15 seconds and 60 C for 1 min. GAPDH and 18S ribosomal RNA were used as references. Gene expression was measured by fold-induction over control DMSO-treated samples (36-37 average cycle time). Increases corresponded to at least 2-3 cycle time differences over DMSO controls, which were in the measurable range. Decreases in expression were considered insignificant as measurement of the DMSO samples were at the low limit of detection. Reactions were run in triplicate and error bars represent standard deviations. For further details, see R.L. Johnson, W. Huang, A. Jadhav, C.P. Austin, J. Inglese, E.D. Martinez, A Quantitative High-Throughput Screen Identifies Potential Epigenetic Modulators of Gene Expression, Analytical Biochemistry (2007), doi: 10.1016/j.ab.2007.12.028
For orientation: Quantitative high-throughput screening tests each substance at several concentrations.
As for `CC(C)C(=O)NC(c1ccc(N(C)C)cc1)c1ccc2cccnc2c1O` (configuration not stated), the fold change was 0.4 (inactive).

With `Nc1ncn([C@H]2C[C@H](O)[C@@H](CO)O2)c(=O)n1`, the fold change was 351 (active).

In the case of `O=C(CSc1cccc2cccnc12)N1CCCC1`, the fold change was 1 (inactive).

For `CN1CCN(Cc2cc(Cl)c3cccnc3c2O)CC1`, the fold change is 1 (inactive).

Take `O=Nc1ccc(O)c2ncccc12`: the fold change is 2 (inactive).

`CN(C)C(=O)CSc1cccc2cccnc12`: the fold change was 0.4 (inactive).

`CC(/C=C/C(=O)NO)=C\[C@@H](C)C(=O)c1ccc(N(C)C)cc1`: the fold change was 1 (inactive).

On to `CCN1CSC(=S)N(CC)C1`, for which the fold change is 1 (inactive).

For `CC(C)C(=O)NC(c1ccco1)c1cc([N+](=O)[O-])c2cccnc2c1O` (configuration not stated), the fold change is 2 (inactive).

Turning to `CC(C)C(=O)NC(c1ccco1)c1ccc2cccnc2c1O` (configuration not stated), the fold change is 1 (inactive).

Take `O=C(CSc1cccc2cccnc12)NCc1ccccc1`: the fold change was 1 (inactive).

In the case of `COc1ccc(C(NC(=O)C(C)C)c2ccc3cccnc3c2O)cc1` (configuration not stated), the fold change is 1 (inactive).
